Assay results published in PubChem BioAssay (NCI).
The panel holds about 83,000 compounds, 20% with a hit somewhere; the sample as a whole holds those more often.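 Note: values are percent growth. 100 is the growth of untreated cells, values between 100 and 0 indicate rising inhibition; between -100 and 0 indicates cell death.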 Active and inactive are the calls of the source. How the source made its calls: active means growth percent below 10; inactive means the rest.

Columns and labels:
Assay in all cases: NCI-60 one-dose screen, 48 h (100 = growth as untreated, 0 = no growth, -100 = all killed)
Details in all cases: 10 µM unless noted
[1] = test system: T-47D breast
[2] = test system: BT-549 breast
[3] = test system: MDA-MB-435 melanoma
[4] = test system: SW-620 colon
[5] = test system: MCF7 breast
[6] = test system: HCT-116 colon
[7] = test system: HCC-2998 colon
[8] = test system: KM12 colon

Measured: growth

O=C(Nc1ncc(Cc2ccccc2)s1)c1sc2ccccc2c1Cl
active: [3] -65.2%
inactive: [1] 19.3% | [2] 62.3% | [4] 20.4% | [5] 14.4% | [6] 24.8% | [7] 17.6% | [8] 12.5%

CC(O)CNC(Cc1ccccc1)c1ccc2c(c1)OCO2 (stereo unspecified)
inactive: [1] 47.2% | [2] 57.9% | [3] 99.6% | [4] 92.8% | [5] 91.5% | [6] 62.1% | [7] 104% | [8] 99.3%

Cc1cn(C)cn1
inactive: [1] 104% | [2] 101% | [3] 98.4% | [4] 108% | [5] 94.9% | [6] 105% | [7] 108% | [8] 105%

Cc1ccc(S(=O)(=O)N2CCCN(c3nc(-c4ccccc4)nc4nc(-c5ccccc5)oc34)CC2)cc1
inactive: [1] 90.8% | [2] 117% | [3] 104% | [4] 111% | [5] 93.4% | [6] 104% | [7] 107% | [8] 109%

Cc1c2ccccc2nc2cc3c(cc12)[C@H]1CC[C@]2(C)C(=O)CC[C@H]2[C@@H]1CC3
inactive: [1] 103% | [2] 96% | [3] 95.6% | [4] 99.8% | [5] 115% | [6] 90.2% | [7] 109% | [8] 95.4%

Cc1ccc(C(=O)c2ccc(CC(=O)N/N=C/c3cccc(O)c3O)n2C)cc1
inactive: [1] 25.9% | [2] 45.8% | [3] 61.1% | [4] 34.3% | [5] 16.1% | [6] 30.8% | [7] 70.6% | [8] 44.2%

Nc1c(Cl)cc(/C=C2\C=Cc3ccccc32)cc1Cl
inactive: [1] 95.6% | [2] 101% | [3] 107% | [4] 111% | [5] 123% | [6] 103% | [7] 98% | [8] 106%

COC(=O)[C@]1(C)CCC[C@]2(C)[C@H]3C[C@@H]4[C@H]5[C@@H]6CC/C(=N\OCC/C(N)=N/O)[C@H]5[C@@]3(CC[C@H]21)CC4(C(C)C)O6
inactive: [1] 50% | [2] 74.9% | [3] 82.9% | [4] 64.3% | [5] 55.9% | [6] 52.6% | [7] 90.4% | [8] 76%

COc1cc2ncnc(Nc3ccc(S(=O)(=O)Nc4nccs4)cc3)c2cc1OCCCN1CCCC1
inactive: [1] 105% | [2] 105% | [3] 99.7% | [4] 103% | [5] 99.6% | [6] 97.3% | [7] 112% | [8] 121%

COc1ccc(OC)c(Nc2nnc(-c3cc(OC)c(OC)c(OC)c3)o2)c1
inactive: [1] 82.2% | [2] 88.8% | [3] 102% | [4] 108% | [5] 105% | [6] 103% | [7] 103% | [8] 94.6%

CC(O)Cc1c[nH]c(=O)[nH]c1=O (stereo unspecified)
inactive: [2] 105% | [3] 103% | [4] 94.9% | [5] 88.9% | [6] 97.2% | [7] 119% | [8] 95.6%
active: [1] -19.1%

C=CC(=O)Nc1cccc(Oc2nccc(Nc3nnc(-c4ccc(Br)cc4)s3)n2)c1
inactive: [1] 82.1% | [2] 109% | [3] 94.3% | [4] 96% | [5] 70.8% | [6] 98.9% | [7] 114% | [8] 100%

Cc1cc(O)cc(-c2nn(C)cc2-c2cc(N3CCOCC3)nc(-c3cccnc3)n2)c1
inactive: [1] 28.8% | [2] 36.3% | [4] 38.4% | [5] 14.9% | [6] 17.3% | [7] 63% | [8] 28.9%
active: [3] 3.68%

COc1ccc(-c2cn(Cc3cc4ccccc4s3)nn2)cc1OCCN1CCCCC1
inactive: [1] 85.1% | [2] 74.8% | [3] 69.6% | [4] 90.9% | [5] 60.6% | [6] 75.9% | [7] 57.4% | [8] 87%

O=C(NCCN1CCOCC1)OCc1ccc2c(Cl)cc(Cl)c(O)c2n1
inactive: [1] 74.8% | [2] 83% | [3] 65.8% | [4] 87.6% | [5] 51% | [6] 39.1% | [7] 83.5% | [8] 53.2%

CCN(CC)CCN1C(=O)c2c(c3c4ccccc4[nH]c3c3ccc4ccccc4c23)C1=O
active: [3] -84.8% | [4] 4.79% | [5] -50.8% | [8] -15.8%
inactive: [1] 48.7% | [2] 84.5% | [6] 29.2% | [7] 85.5%

CCOC(=O)C1=C(c2ccccc2)N=C2N(c3ccccc3)N=C(C(C)=O)N2C1c1ccc(F)cc1 (stereo unspecified)
inactive: [1] 98.8% | [2] 101% | [3] 102% | [4] 99.9% | [5] 95.1% | [6] 97.8% | [7] 115% | [8] 97.6%

COc1ccc(CNc2ccc3nc(NC(=O)CN4CCCCCC4)sc3c2)cc1
inactive: [1] 42.8% | [2] 86.1% | [3] 94.1% | [4] 86.7% | [5] 69.1% | [6] 68.6% | [7] 109% | [8] 89.2%

c1cc(OCCN2CCCC2)ccc1CNc1ccc2nc(CCC3CCCCC3)[nH]c2c1
active: [1] -11.5% | [3] -50.7% | [4] 8.87% | [5] 3.44%
inactive: [2] 82.5% | [6] 15.3% | [7] 19.7% | [8] 52.5%

C=C[C@@]1(C)CC(=O)[C@@H](C(C)(C)c2cn(C)c3ccc(Br)cc23)C[C@@H]1O[Si](C)(C)C(C)(C)C
inactive: [1] 89.6% | [2] 111% | [3] 101% | [4] 97.3% | [5] 80.1% | [6] 89.7% | [7] 109% | [8] 100%

Cn1c(=O)[nH]c(=O)c2nc3c(nc21)-c1ccccc1C3=O
inactive: [1] 103% | [2] 104% | [3] 100% | [4] 105% | [5] 87.2% | [6] 102% | [7] 101% | [8] 103%

O=C(/C=C/c1cn(-c2ccccc2)nc1-c1ccccc1)CCC(=O)NO
inactive: [1] 96.7% | [2] 101% | [3] 112% | [4] 108% | [5] 91.6% | [6] 84% | [7] 111% | [8] 96.9%

c1ccc(Cn2cc3c(c2-c2ccccc2)CCc2cnoc2-3)cc1
inactive: [1] 67% | [2] 64.1% | [3] 13.5% | [4] 24.1% | [5] 51.3% | [6] 44.5% | [7] 58.5% | [8] 27.7%

COc1cc2c(c(OC)c1OC)CCC(c1cccc(C(=O)Nc3ccc(Br)cc3)c1)O2 (stereo unspecified)
inactive: [1] 28.9% | [2] 69% | [3] 81.9% | [4] 88.7% | [5] 67.1% | [6] 60.6% | [7] 71.5% | [8] 65.2%

c1ccc(-c2nc3ccccc3[nH]2)c(OCCCCCOc2ccccc2-c2nc3ccccc3[nH]2)c1
inactive: [1] 111% | [2] 88.5% | [3] 63.5% | [4] 18.5% | [5] 19.8% | [7] 92.2% | [8] 98.6%
active: [6] -10.4%

CN(C)c1ccc(C(=S)c2ccc(N(C)C)cc2)cc1
inactive: [1] 74.2% | [2] 83.5% | [4] 43.9% | [5] 46.4% | [6] 57.8% | [7] 70.6% | [8] 47.2%
active: [3] -13.2%

Cc1ccc2c(c1)=C/C(=C\c1cc(-c3ccccc3)[nH]c1O)C(=O)N=2
active: [3] -1.51%
inactive: [1] 40.2% | [2] 29.9% | [4] 32.8% | [5] 21.5% | [6] 17.6% | [7] 56.6% | [8] 28.3%

COc1ccc(-c2cc(-c3cn(-c4cccc(Cl)c4)nc3-c3ccc(OC)cc3)on2)cc1
inactive: [1] 95% | [2] 121% | [3] 110% | [4] 106% | [5] 86.6% | [6] 101% | [7] 101% | [8] 92.5%

CCOC(=O)CC1CSC(N/N=C/c2ccc(F)c(Br)c2)=N1 (stereo unspecified)
inactive: [1] 93.7% | [2] 110% | [3] 108% | [4] 102% | [5] 96.1% | [6] 88.5% | [7] 105% | [8] 93.2%

Clc1ccc(-c2cc(-c3ccccc3)nc(N3CCN(CCCNc4ccnc5cc(Cl)ccc45)CC3)n2)cc1
active: [1] -56.1% | [3] -61.8% | [4] -42.3% | [5] -18.5% | [6] -79.6% | [7] -73.4% | [8] 3.69%
inactive: [2] 100%

O=C(NCc1ccc(Cn2c(=O)sn(-c3ccccc3)c2=O)cc1)OCc1ccc2cccc(O)c2n1
active: [1] -41.7% | [2] -85% | [3] -89.9% | [4] -62.2% | [5] -43.2% | [6] -87% | [7] -71.6% | [8] -15.1%

O=C1CCCCN1c1ccc(C2=NCCCN2)cc1
inactive: [1] 57.8% | [2] 89.6% | [3] 96.9% | [4] 85.7% | [5] 84.2% | [6] 92.1% | [7] 109% | [8] 90%
